Only some compounds are listed: those with a hit (about 4.6% of all), similar ones and a draw of the others.
SKKanGAS inh: inhibitors of SKKanGAS S. pyogenes growth in kanamycin (SK-promoter or general growth effect). BacTiter-Glo, 6 h. inhibition, % at 7.5 µM. 1.3% of 300,000 active. AID 1662;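 active = mean replicate score, as percent of positive control median, at least 50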;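 note: strain carries kanamycin resistance gene driven by streptokinase promoter and grows in 40 µg/ml kanamycin; loss of luminescence reflects streptokinase promoter inhibition or plain growth inhibition; 0% = median of DMSO wells and 100% = positive control at its reference dose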
tim23-1 inh: inhibits growth of tim23-1 mutant yeast; 1.3% of 330,000 active; AID 463212; S. cerevisiae tim23-1 growth, BacTiter-Glo luminescence, 24 h; inhibition, % at 20 µM;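 active = growth inhibition of the mutant yeast at or above 50%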;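 note: temperature-sensitive mutant grown at 25 °C; plate controls were DMSO-treated mutant yeast for no effect and medium wells lacking yeast for full effect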
TIM10 inh: TIM10 yeast growth inhibition; S. cerevisiae TIM10 strain growth, BacTiter-Glo luminescence, 24 h; inhibition, % at 10 µM; 1.4% of 330,000 active; AID 463195;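 active = inhibition of 40% or more at the single tested concentration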;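 note: wild-type TIM10 isogenic control strain grown at permissive 25 °C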
PfHsp90 yeast 2: growth inhibition of yeast expressing Plasmodium Hsp90 | AID 504621 | inhibition, % at 9.4 µM | 0.32% of 310,000 active | S. cerevisiae expressing PfHsp90, BacTiter-Glo ATP, 48 h; yeast lacking PDR1 and PDR3 efflux regulators;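 active = every replicate shows inhibition above about 80%, whatever the replicate mean, limit read from the data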;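 note: 0% = DMSO neutral controls and 100% = 20 µM radicicol positive controls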
NLRP3 yeast inh: NALP3 inhibition in yeast. Yeast reconstituted NLRP3/ASC/caspase-1, beta-gal luminescence, 24 h. AID 2825. 0.39% of 330,000 active. inhibition, % at 10 µM;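 active = inhibition of 50% or more; inactive = inhibition below 50%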;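 note: plate controls were induced DMSO wells for no effect and uninduced yeast grown without galactose for full effect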
tim10-1 inh: growth inhibitors of tim10-1 mutant yeast | S. cerevisiae tim10-1 ts strain growth, BacTiter-Glo, 24 h | inhibition, % at 20 µM | 2.2% of 330,000 active | AID 463190;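 active = inhibition of at least 40%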;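 note: mutant grown at 25 °C; 0% = DMSO wells with yeast and 100% = wells holding no yeast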
NALP3 confirm: NALP3 inhibition confirmation in yeast | shares compounds with NLRP3 yeast inh | yeast expressing human NALP3, luminescence | inhibition, % at 10 µM | 81% of 1,300 active | AID 435006; in the data active = inhibition above about 48%
Casp1-ASC yeast: active in yeast caspase-1-ASC counter-screen for NALP3 inhibitors; shares compounds with NLRP3 yeast inh; yeast expressing Caspase-1-ASC, luminescence counter screen; inhibition, % at 10 µM; 66% of 1,000 active; AID 488784
NALP3 retest: yeast NALP3 inhibition, confirmed on retest; shares compounds with NLRP3 yeast inh; yeast expressing human NALP3, luminescence read-out; inhibition, % at 10 µM; 53% of 1,000 active
tim10-1 confirm: confirmation of tim10-1 mutant yeast growth inhibitors | shares compounds with tim10-1 inh | 56% of 7,400 active | inhibition, % at 20 µM | S. cerevisiae tim10-1 ts strain growth, BacTiter-Glo, 24 h | AID 463213;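 active = inhibition of yeast growth at or above a set limit in either of two repeat tests at 20 µM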;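 note: tim10-1 mutant grown at permissive 25 °C to find synthetic lethal compounds; 0% = DMSO yeast wells and 100% = medium wells without yeast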
TIM10 conf: confirmation of TIM10 yeast growth inhibitors; shares compounds with TIM10 inh; S. cerevisiae tim10 strain growth, BacTiter-Glo luminescence, 24 h; inhibition, % at 10 µM; 63% of 4,600 active; AID 463215;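 active = inhibition of yeast growth at or above a set limit in either of two replicates at 10 µM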;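 note: this counterscreen used the strain with wild-type TIM10; 0% = yeast with DMSO and 100% = medium wells lacking yeast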
tim23-1 conf: confirmation of tim23-1 mutant yeast growth inhibitors. shares compounds with tim23-1 inh. S. cerevisiae tim23-1 growth, BacTiter-Glo luminescence, 24 h. inhibition, % at 20 µM. 83% of 4,400 active;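 active = inhibition above about 39% in either of two replicate wells at 20 µM, limit read from the data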;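 note: temperature-sensitive tim23-1 mutant grown at 25 °C; 0% = DMSO wells with yeast and 100% = medium wells without yeast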
* marks the source's active call; other numbers are inactive results; . = no result shown. Cut-off read from the data, not from the text of the source, unless noted: active = inhibition above about 50%; inactive = the rest.

SMILES	SKKanGAS inh	tim23-1 inh	TIM10 inh	PfHsp90 yeast 2	NLRP3 yeast inh	tim10-1 inh	NALP3 confirm	Casp1-ASC yeast	NALP3 retest	tim10-1 confirm	tim23-1 conf	others
CC(=O)N1N=C(c2cccc([N+](=O)[O-])c2)OC1(C)c1cccs1 (centres undefined)	1	36	-15	11	12	25	.	.	.	.	.
C=CCNC(=O)c1c[nH]c2ccc(S(=O)(=O)N(C)c3ccc(OCC)cc3)cc2c1=O	4	-1	1	5	8	-6	.	.	.	.	.
Cc1sc(NC(=O)c2cccs2)nc1-c1ccccc1	5	33	47*	.	68*	15	67*	55*	46	.	.	TIM10 conf=28
COc1ccc(N2CCN(C(=O)COC(=O)CCOc3cc(C)ccc3C)CC2)cc1	6	17	19	.	19	34	.	.	.	.	.
Cc1ccc(NC(=O)COC(=O)c2ccc([N+](=O)[O-])o2)cc1S(=O)(=O)N1CCCCCC1	3	-17	-19	.	17	3	.	.	.	.	.
COc1ccccc1C(C[N+](=O)[O-])c1c(N)n(C)c(=O)n(C)c1=O (centres undefined)	-5	82*	55*	.	77*	57*	51*	75*	49	61*	84*	TIM10 conf=64*
CCCCCCCC(=O)NNC(=O)Cc1ccccc1	-7	10	-1	8	6	6	.	.	.	.	.
O=C1CC(SCc2nc3ccccc3[nH]2)C(=O)N1c1ccc(F)cc1 (centres undefined)	16	26	22	-2	-4	24	.	.	.	.	.
CCOc1cc(/C=C\[N+](=O)[O-])ccc1OCC(=O)Nc1ccccc1C	58*	58*	56*	110*	58*	13	25	.	.	.	78*	TIM10 conf=13
COc1ccc(C(CC(=O)O)N2C(=O)CCC2=O)cc1 (centres undefined)	2	2	-4	-28	1	11	.	.	.	.	.
O=C(NCCC1=CCCCC1)c1c(O)nc2sccn2c1=O	31	75*	36	.	67*	42*	79*	48	56*	1	62*
COc1cccc2c1C(=O)c1c(O)c3c(c(O)c1C2=O)C[C@@](O)(C(=O)CO)C[C@@H]3O[C@H]1C[C@H](N)[C@H](O)[C@H](C)O1	107*	52*	-6	23	65*	11	69*	75*	66*	.	44*
CC1CCC2(CC1)NC(=O)N(CC(=O)NCCc1ccccc1)C2=O (centres undefined)	.	14	1	4	5	0	.	.	.	.	.
COc1cc(C(C)=O)ccc1OCC(=O)N(CCC1=CCCCC1)c1c(N)n(Cc2ccccc2)c(=O)[nH]c1=O	3	10	5	.	6	12	.	.	.	.	.
CCCN(CCC)C(=O)NC1CC(=O)N(c2ccc(OC)cc2)C1 (centres undefined)	0	6	10	6	9	16	.	.	.	.	.
COc1ccc2c(=O)c(-c3nc(C)cs3)coc2c1	4	52*	64*	26	77*	43*	54*	68*	66*	33*	65*	TIM10 conf=-39
CCN(CC)S(=O)(=O)c1cc(NC(=O)CSc2nc3c(cc2C#N)C(=O)CC(C)(C)C3)ccc1C	-3	-2	-7	-18	6	-8	.	.	.	.	.
CC(C)(C)n1cnc2cc(NC(=O)c3cccs3)ccc21	13	53*	61*	23	57*	25	74*	60*	45	.	71*	TIM10 conf=55*
Cn1c2c(c(=O)n(C)c1=O)C(C(F)(F)F)(C(F)(F)F)N=C(c1ccc(Cl)cc1)N2	15	59*	33	8	54*	61*	92*	77*	88*	59*	51*
CC(C)Cc1csc(NC(=O)c2ccccc2Cl)c1C(=O)O	31	10	6	0	-15	12	.	.	.	.	.
COC(=O)COc1ccc(-c2nccc(-c3ccc(Br)cc3)n2)cc1	3	22	8	12	-1	-13	.	.	.	.	.
Cc1cc(C(=O)CCl)c(C)n1CCc1ccccc1	-2	66*	37	.	-116	36	25	.	.	.	16
CC1=C/C(=C\c2ccc3c(c2)OCO3)C(=O)S1	4	53*	46*	-2	-9	48*	.	.	.	39*	20	TIM10 conf=40*
c1ccc(-c2cc3cc4c(cc3cn2)OCO4)cc1	.	62*	-17	3	55*	-32	58*	71*	67*	.	50*
O=C(N/N=C/c1ccco1)c1cc2ccccc2o1	-4	66*	41*	10	64*	23	74*	64*	63*	.	64*	TIM10 conf=12
SMILES	SKKanGAS inh	tim23-1 inh	TIM10 inh	PfHsp90 yeast 2	NLRP3 yeast inh	tim10-1 inh	NALP3 confirm	Casp1-ASC yeast	NALP3 retest	tim10-1 confirm	tim23-1 conf	others
O=C(NC(=S)Nc1cnc2ccccc2c1)c1ccccc1	-6	53*	51*	8	73*	18	64*	65*	59*	.	69*	TIM10 conf=54*
CSc1nc2cc(Oc3cccc(Cl)c3Cl)c(Cl)cc2[nH]1	96*	74*	55*	109*	83*	53*	91*	96*	95*	51*	-21	TIM10 conf=65*
CCCCCCCn1c(=O)c(C(=O)OC)c(N)c2ccccc21	0	53*	13	1	68*	28	61*	93*	84*	.	50*
Cc1ccc(SCC(=O)NC2CCCCCC2)cc1	4	20	-13	6	34	6	.	.	.	.	.
Cc1nc2ccc(C(C(F)(F)F)(C(F)(F)F)C(F)(F)F)cc2[nH]1	-1	59*	35	4	95*	30	90*	89*	80*	.	66*
COc1ccc(/C=C/C(=O)OCC(=O)NC2CC2)c(OC)c1	.	3	2	.	18	-8	.	.	.	.	.
COc1ccc(-n2c(-c3ccc(Cl)cc3)c[n+]3c2CCc2ccccc2-3)cc1	-10	-2	1	-4	12	9	.	.	.	.	.
COc1c(OC(C)=O)c(=O)n2c3ccccc3c3ccnc1c32	-8	83*	73*	-8	71*	70*	75*	26	64*	64*	67*	TIM10 conf=80*
Cc1sc2ncnc(Oc3ccc(-n4ccnc4)cc3)c2c1C	5	46	69*	-21	53*	52*	61*	69*	48	53*	.	TIM10 conf=-5
CCCn1c(N)c(C(=O)CSc2nnc3ccccn23)c(=O)n(C)c1=O	.	-8	-4	.	13	-2	.	.	.	.	.
c1ccc(-c2ccc(-c3nc(-c4ccccn4)no3)cc2)cc1	18	54*	29	27	53*	46*	50*	47	37	49*	74*
Cc1cccc(NC(=O)CCNC(=O)c2ccc(Br)cc2)c1	-3	-21	-25	-116	18	-28	.	.	.	.	.
O=c1c2ccc(Cl)cc2nc(-c2ccc([N+](=O)[O-])cc2)n1O	1	55*	63*	18	57*	33	81*	62*	54*	.	63*	TIM10 conf=45*

Screening data: PubChem, several laboratories
